Values joined by “and” are separate entries in the source; they are usually repeats but may differ in a detail not shown here. Identical values can stand only once. Records with an inconclusive call do not appear. Active and inactive are the calls of the source. Rule for the calls, unless noted: active = hit-call score of the fitted dose curve at least 0.9, where 1 is the maximum; inconclusive = response in the unintended direction; inactive = score below 0.9.
Target: Estrogen receptor (Homo sapiens) (UniProt P03372)
Sequence (P03372 whole entry, looked up): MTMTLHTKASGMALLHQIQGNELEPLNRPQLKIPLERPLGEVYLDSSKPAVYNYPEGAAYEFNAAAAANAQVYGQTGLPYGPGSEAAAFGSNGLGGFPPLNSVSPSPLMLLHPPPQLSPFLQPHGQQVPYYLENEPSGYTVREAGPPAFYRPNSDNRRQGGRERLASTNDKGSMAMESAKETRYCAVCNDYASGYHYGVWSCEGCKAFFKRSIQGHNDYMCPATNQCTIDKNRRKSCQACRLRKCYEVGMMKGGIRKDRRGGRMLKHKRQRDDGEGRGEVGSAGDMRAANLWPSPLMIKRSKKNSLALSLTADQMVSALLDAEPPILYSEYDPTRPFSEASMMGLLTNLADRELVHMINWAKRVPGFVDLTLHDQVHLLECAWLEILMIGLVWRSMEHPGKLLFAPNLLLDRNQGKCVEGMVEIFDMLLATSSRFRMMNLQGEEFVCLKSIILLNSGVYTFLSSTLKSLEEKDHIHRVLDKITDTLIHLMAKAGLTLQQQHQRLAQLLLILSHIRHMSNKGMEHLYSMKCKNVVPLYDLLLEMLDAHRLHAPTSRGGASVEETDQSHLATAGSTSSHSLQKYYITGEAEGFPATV
Assay: OT_ERa_GFPERaERE_0480: Odyssey Thera (OT) 8-hour HeLa Transcription Induction Assay for Estrogen Receptor (AID 2283381; active = hit-call score of the fitted dose curve at least 0.9, where 1 is the maximum; inactive = score below 0.9)
How it was run: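 HeLa cells expressing GFP reporter under estrogen response element, imaged 8 h after dosing. GFP induction quantified by high-content fluorescence microscopy image analysis; gain of signal fitted versus DMSO.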

Row | SMILES | outcome
1 | COC(=O)c1ccccc1O | inactive
2 | Cc1ccc(S(=O)(=O)O)cc1C | inactive
3 | CCCCC(CC)COC(=O)CCCCCCCCC(=O)OCC(CC)CCCC (stereo not drawn) | inactive
4 | C=CCCCCCCCCC(=O)O | inactive
5 | O=c1n(CC2CO2)c(=O)n(CC2CO2)c(=O)n1CC1CO1 (stereo not drawn) | inactive
6 | Cc1ccc(N)cc1O | inactive
7 | CCCCCCCCO | inactive
8 | COC(=O)CC(=O)OC | inactive
9 | CC[C@H](C)C(=O)O[C@H]1C[C@@H](C)C=C2C=C[C@H](C)[C@H](CC[C@@H]3C[C@@H](O)CC(=O)O3)[C@H]21 | inactive
10 | CC(C)=CCCC(C)=CC=O | inactive

Target: Estrogen receptor (Homo sapiens) (UniProt P03372)
Assay: OT_ERa_GFPERaERE_0120: Odyssey Thera (OT) 2-hour HeLa Transcription Induction Assay for Estrogen Receptor (AID 2283382)
How it was run: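 HeLa cells were dosed for 2 h, then GFP reporter induction was quantified by fluorescence microscopy with high-content image analysis. Gain of signal fitted against DMSO baseline.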

Row | SMILES | outcome
11 | COC(=O)c1ccccc1O | inactive
12 | Cc1ccc(S(=O)(=O)O)cc1C | inactive
13 | CCCCC(CC)COC(=O)CCCCCCCCC(=O)OCC(CC)CCCC (stereo not drawn) | inactive
14 | C=CCCCCCCCCC(=O)O | inactive
15 | O=c1n(CC2CO2)c(=O)n(CC2CO2)c(=O)n1CC1CO1 (stereo not drawn) | inactive
16 | Cc1ccc(N)cc1O | inactive
17 | CCCCCCCCO | inactive
18 | COC(=O)CC(=O)OC | inactive
19 | CC[C@H](C)C(=O)O[C@H]1C[C@@H](C)C=C2C=C[C@H](C)[C@H](CC[C@@H]3C[C@@H](O)CC(=O)O3)[C@H]21 | inactive
20 | CC(C)=CCCC(C)=CC=O | inactive

Target: Bile acid receptor (Homo sapiens) (UniProt Q96RI1)
Sequence (Q96RI1 whole entry, looked up): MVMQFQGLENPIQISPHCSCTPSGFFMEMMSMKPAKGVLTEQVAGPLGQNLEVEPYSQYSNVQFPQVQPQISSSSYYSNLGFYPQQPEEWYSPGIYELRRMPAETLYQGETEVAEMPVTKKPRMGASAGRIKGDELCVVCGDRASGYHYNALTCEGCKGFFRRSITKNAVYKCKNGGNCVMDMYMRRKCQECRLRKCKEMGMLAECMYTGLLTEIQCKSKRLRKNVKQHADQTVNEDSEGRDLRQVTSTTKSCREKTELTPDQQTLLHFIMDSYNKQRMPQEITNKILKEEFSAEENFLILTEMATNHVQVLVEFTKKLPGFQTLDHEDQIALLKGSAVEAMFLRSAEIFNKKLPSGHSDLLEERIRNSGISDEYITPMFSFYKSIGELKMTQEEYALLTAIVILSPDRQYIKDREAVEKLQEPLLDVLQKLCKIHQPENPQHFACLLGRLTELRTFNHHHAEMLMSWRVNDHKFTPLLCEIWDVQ
Assay: OT_FXR_FXRSRC1_0480: Odyssey Thera (OT) 8-hour HEK293T Protein-Complementation Assay for Farnesoid X receptor/SRC-1 Co-activator (AID 2283383)
How it was run: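 HEK293T protein-fragment complementation assay: FXR and SRC-1 coactivator are fused to reporter fragments, and their interaction restores a fluorescent reporter. Readout was taken 8 h after dosing, with gain of signal fit relative to DMSO.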

Row | SMILES | outcome | AC50
21 | C1N2CN3CN1CN(C2)C3 | inactive | 
22 | Cc1ccc(O)cc1 | inactive | 
23 | CCCCC(CC)COC(=O)CCCCCCCCC(=O)OCC(CC)CCCC (stereo not drawn) | inactive | 
24 | Nc1cccc(N)c1 | inactive | 
25 | CCOC(=O)CC(CC(=O)OCC)(OC(C)=O)C(=O)OCC | inactive | 
26 | CCCCCCCCCCCCCCCO | inactive | 
27 | O=C1CCCCCN1 | inactive | 
28 | CCNc1ccccc1 | inactive | 
29 | C1=CCCC=CCCC=CCC1 | inactive | 
30 | CC[C@H](C)C(=O)O[C@H]1C[C@@H](C)C=C2C=C[C@H](C)[C@H](CC[C@@H]3C[C@@H](O)CC(=O)O3)[C@H]21 |  | 32 µM (active)

Target: Bile acid receptor (Homo sapiens) (UniProt Q96RI1)
Assay: OT_FXR_FXRSRC1_1440: Odyssey Thera (OT) 24-hour HEK293T Protein-Complementation Assay for Farnesoid X receptor/SRC-1 Co-activator (AID 2283384)
How it was run: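 HEK293T cells, 24 h after chemical dosing. FXR–SRC-1 coactivator interaction read as fluorescence from protein-fragment complementation of a split reporter. Gain of signal fitted against DMSO baseline.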

Row | SMILES | outcome | AC50
31 | C1N2CN3CN1CN(C2)C3 | inactive | 
32 | Cc1ccc(O)cc1 | inactive | 
33 | CCCCC(CC)COC(=O)CCCCCCCCC(=O)OCC(CC)CCCC (stereo not drawn) | inactive | 
34 | Nc1cccc(N)c1 |  | 78.8 µM (active)
35 | CC(O)CN(CCN(CC(C)O)CC(C)O)CC(C)O (stereo not drawn) | inactive | 
36 | CCOC(=O)CC(CC(=O)OCC)(OC(C)=O)C(=O)OCC | inactive | 
37 | CCOCCOCCOCCO | inactive | 
38 | O=C1CCCCCN1 | inactive | 
39 | CCNc1ccccc1 | inactive | 
40 | C1=CCCC=CCCC=CCC1 | inactive | 
41 | CC[C@H](C)C(=O)O[C@H]1C[C@@H](C)C=C2C=C[C@H](C)[C@H](CC[C@@H]3C[C@@H](O)CC(=O)O3)[C@H]21 |  | 34.8 µM (active)

Target: Retinoic acid receptor RXR-alpha (Homo sapiens) (UniProt P19793)
Sequence (P19793 whole entry, looked up): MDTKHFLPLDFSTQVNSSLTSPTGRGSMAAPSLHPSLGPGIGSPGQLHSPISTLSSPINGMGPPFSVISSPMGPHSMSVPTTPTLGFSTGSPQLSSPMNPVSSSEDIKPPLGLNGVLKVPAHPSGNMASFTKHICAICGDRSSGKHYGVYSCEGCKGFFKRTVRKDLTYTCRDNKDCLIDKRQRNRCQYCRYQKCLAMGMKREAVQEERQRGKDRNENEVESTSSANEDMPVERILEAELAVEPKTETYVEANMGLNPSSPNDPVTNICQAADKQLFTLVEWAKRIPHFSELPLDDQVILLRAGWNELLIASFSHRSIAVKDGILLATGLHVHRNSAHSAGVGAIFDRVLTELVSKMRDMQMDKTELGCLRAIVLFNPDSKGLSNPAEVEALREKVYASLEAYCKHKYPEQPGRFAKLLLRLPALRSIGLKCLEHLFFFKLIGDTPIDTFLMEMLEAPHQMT
Assay: OT_NURR1_NURR1RXRa_0480: Odyssey Thera (OT) 8-hour HEK293T Protein Complementation Assay for Nurr1/retinoid X receptor (RXR) (AID 2283385)
How it was run: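 HEK293T cells expressing Nurr1 and RXRα fused to reporter fragments (protein-fragment complementation); fluorescence measured 8 h after dosing. Gain of signal fitted relative to DMSO.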

Row | SMILES | outcome | AC50
42 | C1N2CN3CN1CN(C2)C3 | inactive | 
43 | COC(=O)c1ccccc1O | inactive | 
44 | CCOCCO | inactive | 
45 | Cc1ccc(O)cc1 | inactive | 
46 | Cc1ccc(S(=O)(=O)O)cc1C | inactive | 
47 | CCCCC(CC)COC(=O)CCCCCCCCC(=O)OCC(CC)CCCC (stereo not drawn) | inactive | 
48 | Nc1cccc(N)c1 | inactive | 
49 | C=CCCCCCCCCC(=O)O | inactive | 
50 | O=c1n(CC2CO2)c(=O)n(CC2CO2)c(=O)n1CC1CO1 (stereo not drawn) |  | 50 µM (active) and 34.7 µM (active)
51 | CC(O)CN(CCN(CC(C)O)CC(C)O)CC(C)O (stereo not drawn) | inactive | 
52 | CCOC(=O)CC(CC(=O)OCC)(OC(C)=O)C(=O)OCC | inactive | 
53 | CCCCCCCCCCCCCCCO | inactive | 
54 | CC(=O)OC[C@H]1O[C@@](COC(C)=O)(O[C@H]2O[C@H](COC(C)=O)[C@@H](OC(C)=O)[C@H](OC(C)=O)[C@H]2OC(C)=O)[C@@H](OC(C)=O)[C@@H]1OC(C)=O | inactive | 
55 | CCOCCOCCOCCO | inactive | 
56 | CCNc1ccccc1 | inactive | 
57 | C1=CCCC=CCCC=CCC1 | inactive | 
58 | Cc1ccc(N)cc1O | inactive | 
59 | CC(C)CCCCCCOC(=O)c1ccc(C(=O)OCCCCCCC(C)C)c(C(=O)OCCCCCCC(C)C)c1 | inactive | 
60 | NC(=O)NO | inactive | 
61 | CC[C@H]1OC(=O)[C@H](C)[C@@H](O[C@H]2C[C@@](C)(OC)[C@@H](O)[C@H](C)O2)[C@H](C)[C@@H](O[C@@H]2O[C@H](C)C[C@H](N(C)C)[C@H]2O)[C@](C)(O)C[C@@H](C)C(=O)[C@H](C)[C@@H](O)[C@]1(C)O | inactive | 
62 | CC1=CC(=O)CC(C)(C)C1 | inactive | 
63 | COC(=O)CC(=O)OC | inactive | 
64 | CC[C@H](C)C(=O)O[C@H]1C[C@@H](C)C=C2C=C[C@H](C)[C@H](CC[C@@H]3C[C@@H](O)CC(=O)O3)[C@H]21 | inactive | 
65 | CC(C)=CCCC(C)=CC=O | inactive | 
66 | O=C(CCCCCCCCc1cccnc1)N1CCC(C=C(c2ccccc2)c2ccccc2)CC1 | inactive | 
67 | C[C@](N)(Cc1ccc(O)c(O)c1)C(=O)O | inactive | 
68 | O=C1OC(=O)C2C3C=CC(C3)C12 (stereo not drawn) | inactive | 

— PubChem BioAssay (EPA / NIEHS)
